Bioassay records deposited in PubChem by several laboratories.
Sampled rows, rich in hits. Any-hit rate of the full collection: about 2.1%.
Sa ugtP lethal = growth inhibition of S. aureus ugtP deletion strain. 330,000 tested, 0.54% active. S. aureus RN4220 ugtP deletion, OD600 growth, 16 h. growth inhibition, % (test concentration not listed); in the data active = growth inhibition above about 68%
PrP 5UTR inh = suppresses PrP 5' UTR mRNA reporter expression; inhibition, % (concentration not given with the values); cell-based PrP 5' UTR mRNA reporter, plate reader; 340,000 tested, 0.35% active; in the data active = inhibition above about 52%
PfHsp40 yeast = rescue of PfHsp40-mediated yeast toxicity; S. cerevisiae expressing PfHsp40, growth rescue, ATP luminescence; 340,000 tested, 0.68% active; growth rescue, % at 12.5 µM; in the data active = growth rescue above about 28%, passing the limit was not always enough; inconclusive = no clear call, values can overlap the other calls;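 also: yeast W303a lacking pdr1 and pdr3 grown in galactose medium; growth measured after three days at 30 °C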
CCHF vOTU inh = CCHFV vOTU protease inhibition | Pep-AMC fluorescence | inhibition, % at 11.5 µM | 370,000 tested, 0.55% active | AID 651958; in the data active = inhibition above about 30%
RN4220 kill = S. aureus RN4220 growth inhibition; OD600, 16 h; inhibition, % (test concentration not listed); 330,000 tested, 0.33% active; AID 1259311; in the data active = inhibition above about 85%
PrPC TRFRET = reduces human prion protein on the cell surface | P04156 | inhibition, % at 13.8 µM | 370,000 tested, 0.43% active | cell surface PrPC, TR-FRET read-out | AID 720596; in the data active = inhibition above about 24%
Of the large screens only hits and unclear results are named; the others gave an inactive call.

Cc1ccc(CNC(=O)c2ccc(S(=O)(=O)Nc3c(C)n(C)n(-c4ccccc4)c3=O)cc2)cc1	none
Cc1ccc(OCC(=O)Nc2nc(-c3ccccn3)cs2)c(C)c1	PfHsp40 yeast 54
CC(=O)c1c(C)[nH]c(C(=O)COc2cc(C)ccc2C(C)C)c1C	PrPC TRFRET 26
O=S(=O)(NN=Cc1ccccc1OCc1ccc(Cl)cc1)c1ccccc1	none (no result: PrP 5UTR inh, PfHsp40 yeast, CCHF vOTU inh, PrPC TRFRET)
CS(=O)(=O)c1ccc(C(=O)Nc2cccc(-c3nc4ccccc4[nH]3)c2)cc1	none
COC(=O)C1=C(c2ccc(F)cc2OCc2ccccc2)CC2CCC1N2C(=O)N1CCC(O)(c2ccc(Cl)cc2)CC1 (stereo unspecified)	none (no result: PrP 5UTR inh, PfHsp40 yeast, CCHF vOTU inh, PrPC TRFRET)
COc1ccc(N(CC(=O)NN=Cc2cccnc2)S(=O)(=O)c2ccccc2)c(OC)c1	none (no result: PrP 5UTR inh, PfHsp40 yeast, CCHF vOTU inh, PrPC TRFRET)
O=C(O)CCSc1nc2ccccc2c(=O)[nH]1	none
O=C(O)c1ccccc1NS(=O)(=O)c1cccc(-n2sc3ccccc3c2=O)c1	PfHsp40 yeast 407
CCN(CC)CCCNC(=O)c1cc(-c2ccccc2)c(N2CCCCC2)s1	Sa ugtP lethal 88 (no result: PrP 5UTR inh)
O=C(NCCc1ccccc1)c1cc(-c2ccccc2)c(N2CCOCC2)s1	none
COc1cccc(C=NNC(=O)C(C)n2nc(C)c([N+](=O)[O-])c2C)c1O (stereo unspecified)	none (no result: PrP 5UTR inh, PfHsp40 yeast, CCHF vOTU inh, PrPC TRFRET)
CCOC(=O)N(NC(=O)C(O)(c1ccccc1)c1ccccc1)c1ccccc1	none
CC(CC(=O)Nc1ccc(OCc2ccccc2)cc1)=NNC(=O)C(=O)Nc1ccccc1C	none (no result: PrP 5UTR inh, PfHsp40 yeast, CCHF vOTU inh, PrPC TRFRET)
Cc1ccc(S(=O)(=O)N2C(c3cccc(C)c3)CC=C(C(=O)O)C2c2ccccc2F)cc1 (stereo unspecified)	none (no result: PrP 5UTR inh, PfHsp40 yeast, CCHF vOTU inh, PrPC TRFRET)
CCC(=O)Nc1c2c(nn1-c1ccc(C)cc1C)CSC2	PfHsp40 yeast 48
Cc1ccc(-c2nc(N)sc2-c2ccccc2)cc1C	Sa ugtP lethal 96
O=C(O)C(=Cc1cccc([N+](=O)[O-])c1)c1ccccc1	none (no result: Sa ugtP lethal, PrP 5UTR inh, PfHsp40 yeast, RN4220 kill)
CCC(=O)c1ccc(CCCCCC(=O)O)s1	none
COc1ccc(-c2[nH]ncc2N=Nc2ccccc2)cc1	PfHsp40 yeast 50
O=C(NCCS(=O)(=O)NCc1ccccc1)c1ccc2c(c1)OCO2	none
CNS(=O)(=O)c1ccc(NC(=O)c2cnn3c(C(F)F)cc(-c4ccccc4)nc23)cc1	none
O=C(COc1ccc([N+](=O)[O-])cc1)Nc1nc(-c2ccccn2)cs1	PfHsp40 yeast 271
C=C(C)C(O)CC/C(C)=C/Cc1c(O)ccc(C(=O)/C=C/c2ccc(O)cc2)c1O (stereo unspecified)	Sa ugtP lethal 91, PfHsp40 yeast inconclusive, RN4220 kill 99
Clc1ccc(COC(Cn2ccnc2)c2ccc(Cl)cc2Cl)c(Cl)c1 (stereo unspecified)	Sa ugtP lethal 100, PfHsp40 yeast 91, RN4220 kill 100
O=C(COc1ccccc1)Nc1nccs1	PfHsp40 yeast 57
CC(=O)OC1CC2C(C)=CC3OC(=O)C(C)C3CC2[C@]1(C)O (stereo partly specified)	none (no result: PrP 5UTR inh, PfHsp40 yeast, CCHF vOTU inh, PrPC TRFRET)
CC(=O)NC(c1ccc(C)cc1)c1cc([N+](=O)[O-])c2cccnc2c1O (stereo unspecified)	PfHsp40 yeast 221
CC1CC(C)CN(C(=O)C2CCC(CNc3c(N4CCCCC4)c(=O)c3=O)CC2)C1 (stereo unspecified)	PfHsp40 yeast 53
Cc1c(C(=O)NC(=S)Nc2ccccc2N2CCCC2)cccc1[N+](=O)[O-]	Sa ugtP lethal 96
COc1ccc(NC(C)=C2C(=O)C(=O)N(CCO)C2c2ccc([N+](=O)[O-])cc2)cc1 (stereo unspecified)	none (no result: PrP 5UTR inh, PfHsp40 yeast, CCHF vOTU inh, PrPC TRFRET)
CC1(C)c2ccccc2N2CCC(=O)NC21C=Cc1ccco1 (stereo unspecified)	none (no result: PrP 5UTR inh, PfHsp40 yeast, CCHF vOTU inh, PrPC TRFRET)
O=C(C#Cc1cccc([N+](=O)[O-])c1)c1ccccc1	Sa ugtP lethal 98 (no result: CCHF vOTU inh, PrPC TRFRET)
COc1ccc2cc(C[C@@H]3CC[C@@H](CNC(N)=O)O3)ccc2c1	PfHsp40 yeast 38
COc1ccc(C(=O)NC(=S)Nc2ccccc2N2CCCCC2)cc1[N+](=O)[O-]	Sa ugtP lethal 94
c1ccc(-c2onc(-c3ccco3)c2-c2ccc3[nH]ccc3c2)cc1	Sa ugtP lethal 85
CCCCC(=O)NC(=S)Nc1ccccc1N1CCCCC1	Sa ugtP lethal 84
CCOC(=O)c1c(C)[nH]c(C(=O)NN=Cc2ccccc2O)c1C	none (no result: PrP 5UTR inh, PfHsp40 yeast, CCHF vOTU inh, PrPC TRFRET)
Oc1ccc(N=Nc2ccc3c(c2)OCCO3)c2cccnc12	PfHsp40 yeast 268
CC(=NNC(=S)NCc1ccccc1)c1ccc(Cl)cc1	none (no result: PrP 5UTR inh, PfHsp40 yeast, CCHF vOTU inh, PrPC TRFRET)
COc1cc(/C=C2/C(=O)N(c3ccc(C)c(C)c3)N=C2C)cc([N+](=O)[O-])c1O	none
Cc1cccc(C2=NN(c3ccccc3)[C@@H](C(=O)N3CCOC3=O)[C@@H]2C)c1	PfHsp40 yeast 33
CC1=C[C@H]2OC(=O)[C@@H](C)[C@H]2C[C@@H]2[C@H]1C[C@@H](O)[C@@]2(C)O	PfHsp40 yeast 39 (no result: Sa ugtP lethal, RN4220 kill)
Cc1cc(SCCC(=O)O)nc2ccccc12	none
Nc1nc(-c2ccccc2)c(-c2ccc([N+](=O)[O-])cc2)s1	PfHsp40 yeast 233
O=C(NCC1CCCCC1)c1ccc(F)c(S(=O)(=O)N2CCOCC2)c1	none
CC1=NN(c2ccccc2)C(=O)/C1=C\c1ccc(Oc2ccc([N+](=O)[O-])cc2[N+](=O)[O-])cc1	CCHF vOTU inh 91 (no result: Sa ugtP lethal, RN4220 kill)
COc1ccc(C(=O)c2c(C(F)(F)F)oc3c2C(=O)c2ccccc2C3=O)cc1OC	PfHsp40 yeast 60, CCHF vOTU inh 64
COc1cc(NC(=O)c2cc(C)on2)cc(C(=O)Nc2cccc(C(F)(F)F)c2)c1	PfHsp40 yeast 50 (no result: Sa ugtP lethal, RN4220 kill)
Cc1ccc(SCCNC(=O)c2ccc(C)c([N+](=O)[O-])c2)cc1	PfHsp40 yeast 48
CC(CCc1ccco1)=NNC(=O)CNc1cccc2ccccc12	none (no result: PrP 5UTR inh, PfHsp40 yeast, CCHF vOTU inh, PrPC TRFRET)
Cc1ccc(SCCNC(=O)c2ccc([N+](=O)[O-])c(C)c2)cc1	none
N#CC(=NNc1cccc([N+](=O)[O-])c1)C(=O)c1ccc(Br)cc1	Sa ugtP lethal 89, RN4220 kill 94 (no result: PrP 5UTR inh, PfHsp40 yeast, CCHF vOTU inh, PrPC TRFRET)
COc1cc(Cc2cc(N)nc(N)n2)cc(OC)c1OC	Sa ugtP lethal 100, RN4220 kill 98
CC#CCN1c2ccccc2[C@]23CC(C(=O)OC)N(C(=O)c4ccco4)C2=NC(C(=O)OC)=C(C(=O)OC)C13 (stereo partly specified)	none (no result: PrP 5UTR inh, PfHsp40 yeast, CCHF vOTU inh, PrPC TRFRET)
CCC(=O)NC(c1ccc(C)cc1)c1cc([N+](=O)[O-])c2cccnc2c1O (stereo unspecified)	Sa ugtP lethal 95, RN4220 kill 94
O=C(NC1CCCCN(Cc2ccc(Cl)cc2)C1=O)c1ccc(COc2ccccc2)cc1 (stereo unspecified)	none (no result: Sa ugtP lethal, PrP 5UTR inh, PfHsp40 yeast, RN4220 kill)
CCC(=O)NCCn1c(C)cc2ccccc21	none (no result: CCHF vOTU inh, PrPC TRFRET)
CC(=O)NN=C(C)c1ccc(NC(=O)c2csc(C)c2C)cc1	none (no result: PrP 5UTR inh, PfHsp40 yeast, CCHF vOTU inh, PrPC TRFRET)
